Pf Dd2 growth = Plasmodium falciparum Dd2 growth inhibition | P. falciparum Dd2 growth, SYBR Green, 72 h | Potency, µM (doses to about 28.9 µM), for inactives: at the top dose activity, negative = inhibition, most hits filed as inhibitors | hit rate 4.3% among 120,000 | AID 1347417; active means well fitted inhibition curve with a large enough effect;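 further: plate controls were DMSO vehicle for no effect and reference drug for full effect; nearly all actives have a fitted effect of over 65% in size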
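Infected erythrocytes (Dd2, 0.3% parasitemia, 2.5% hematocrit final) are added to compound in RPMI-1640/Albumax II medium, grown 72 h at 37C in low oxygen, then lysed with saponin/Triton-X containing SYBR Green and read by fluorescence.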
* marks the source's active call; other numbers are inactive results; [ ] = another dose, or the depositor's remark. Shown is part of a subset that was picked to be rich in hits. Potency means the concentration at half of the fitted maximal effect.

What do the screens show for `O=C1Nc2ccccc2CC12CCN2Cc1ccc(C(F)(F)F)cc1` (stereo not given)?
Pf Dd2 growth: inactive

What do the screens show for `O=C(c1ccco1)N1CCCC(CCc2cccc(F)c2)C1` (stereo not given)?
Pf Dd2 growth: -10.0%

How did O=C(O)CC[C@@H]1CN(Cc2cc(=O)[nH]c(=O)[nH]2)CC[C@@H]1N1CCOCC1 do in these assays?
Pf Dd2 growth: 4.7%

How did CC(C)NC(=O)OC[C@H]1C[C@@H]2CCN1C[C@@H]2c1cc(-c2ccc3ccccc3c2)nn1C do in these assays?
Pf Dd2 growth: inactive

Results for O=C(Nc1nc2n(n1)C(c1ccc(Cl)cc1)C=C(c1ccccc1)N2)c1ccco1 (stereo not given) ?
Pf Dd2 growth: 12.6µM*

What do the screens show for `CCOc1ccccc1CN1CCc2nc(N3CCN(c4ccccc4F)CC3)ncc2C1`?
Pf Dd2 growth: 8.91µM*

What do the screens show for `Cc1ccccc1C(=O)N1CCC(C(NC(=O)c2cccs2)C(=O)N2CCCCC2)CC1` (stereo not given)?
Pf Dd2 growth: -23.7%

How did Cn1nccc1C(=O)NCCC1CCN(C(=O)Nc2ccc(F)cc2)CC1 do in these assays?
Pf Dd2 growth: inactive

What do the screens show for `Cc1cccc(NC(=O)N2CC(Oc3ccc(-c4nc(-c5ccccc5)no4)cc3)C2)c1`?
Pf Dd2 growth: 15.1%[5.79 µM]

What do the screens show for `O=C(c1cc(F)ccc1Cl)N1CCC(Cc2nc(-c3ccc(F)cc3)no2)CC1`?
Pf Dd2 growth: inactive

Results for COc1ccc(Nc2cnc3ccc(-c4ccccc4)nn23)cc1 ?
Pf Dd2 growth: 5.62µM*

What do the screens show for `COc1ccccc1CN1CCOc2cc([S+](=O)([O-])N(C)C)ccc2C1`?
Pf Dd2 growth: inactive

What do the screens show for `Cc1cc(=O)n(CC(=O)Nc2c(C)cccc2C)c(-c2ccc(F)cc2)n1`?
Pf Dd2 growth: inactive

What do the screens show for `CCOc1ccccc1NC(=O)N1CCCCCCN(C)C(=O)CC1`?
Pf Dd2 growth: -24.4%

What do the screens show for `COc1ccc(CCNC(=O)CCCn2c(=O)c3ccccc3n(CC(=O)Nc3cc(Cl)ccc3C)c2=O)cc1OC`?
Pf Dd2 growth: -3.8%

Results for CC(=O)NCCC(=O)N1CCOc2c(O)cc(-c3cccc(Cl)c3)cc2C1 ?
Pf Dd2 growth: inactive

Results for Cc1cc(C)cc(NC(=S)N[C@H]2CO[C@H]3[C@@H]2OC[C@@H]3n2nnnc2Oc2cccc(N(C)C)c2)c1 ?
Pf Dd2 growth: -5.6%

What do the screens show for `Cc1ccc(-c2nnc(Nc3ccc(Cl)cc3)c3ccccc23)cc1S(=O)(=O)NCC1CCCO1` (stereo not given)?
Pf Dd2 growth: 33.3%

How did O=C(Nc1ccc2c(c1)OCCO2)C1CC(=O)N(c2n[nH]c3ccccc23)C1 (stereo not given) do in these assays?
Pf Dd2 growth: -14.5%

How did O=C1NC(C(=O)N2CCN(c3ncccn3)CC2)CN1Cc1ccccc1 (stereo not given) do in these assays?
Pf Dd2 growth: -20.3%

How did Cc1ncoc1C(=O)N1CCC(C(=O)N2CCCCCCNC(=O)CC2)CC1 do in these assays?
Pf Dd2 growth: -11.5%

How did O=C(CCC1CCCC1)NCC12CCC=C1N(CC1CC1)C(=O)CC2 (stereo not given) do in these assays?
Pf Dd2 growth: -10.7%

What do the screens show for `COc1ccc(Nc2cnc3ccc(-c4ccc(OC)c(OC)c4)nn23)cc1`?
Pf Dd2 growth: 1.12µM*

How did Nc1c(C(=O)Nc2cccc(Br)c2)sc2nc3c(cc12)N1CCC3CC1 do in these assays?
Pf Dd2 growth: inactive

What do the screens show for `Cc1cnc(-c2cccnc2)n1C1CCCN(C(=O)C2CC2)C1` (stereo not given)?
Pf Dd2 growth: -22.2%

What do the screens show for `COc1ccc(-c2ccc(NS(=O)(=O)c3ccc(F)c(C(F)(F)F)c3)cc2)nn1`?
Pf Dd2 growth: 0.4%

Results for CC(=O)N1C[C@@H](C(=O)N2CCN(c3ncccn3)CC2)[C@H](c2nc(C)no2)C1 ?
Pf Dd2 growth: -4.9%

How did O=C(NCC(F)F)c1cc(Br)cn2ccnc12 do in these assays?
Pf Dd2 growth: -12.2%[44.1 µM]

What do the screens show for `COc1ccccc1-c1onc(C)c1C(=O)NCc1ccccc1Cl`?
Pf Dd2 growth: -6.1%

What do the screens show for `CNC(=O)c1ccc(CNc2cc(C3CC(O)C3)nc(N)n2)o1` (stereo not given)?
Pf Dd2 growth: -7.8%

What do the screens show for `CNC(=O)[C@@H]1CN(C(=O)c2c[nH]c3ccccc23)C[C@H]1C1CCN(C)CC1`?
Pf Dd2 growth: 7.0%

What do the screens show for `COc1cc2nc(NCc3ccc(C)cc3)n3nc(-c4ccccc4)nc3c2cc1OC`?
Pf Dd2 growth: 0.1µM*

What do the screens show for `COc1cc(Nc2nc(SCc3cccc(Cl)c3)nc3ccccc23)cc(OC)c1`?
Pf Dd2 growth: 10µM*

How did CC(C)c1ccc(S(=O)(=O)N2CCC3(CCCNC3)C2)cc1 (stereo not given) do in these assays?
Pf Dd2 growth: 5.01µM*

Results for O=C1OC[C@@H]2CCN(Cc3ccc4c(c3)OCO4)Cc3ccc(F)cc3N12 ?
Pf Dd2 growth: inactive

How did Cc1ccc(/C=C/c2nc3ccccc3n2S(=O)(=O)c2ccc(Br)cc2)cc1 do in these assays?
Pf Dd2 growth: 5.62µM*

How did O=C(CN1CCN(c2ccc(Cl)cc2)CC1)Nc1ccc(Cl)c(C(F)(F)F)c1 do in these assays?
Pf Dd2 growth: 24.6%

What do the screens show for `COc1cc(Cl)ccc1C(=O)N1CCC2(CC1)NC(=O)N(c1ccccc1)N2`?
Pf Dd2 growth: -21.5%

Results for CC(C)(C)NC(=O)N1CCC(OC2CCN(S(C)(=O)=O)CC2)CC1 ?
Pf Dd2 growth: 7.1%

Results for c1cnc(-c2nc(Cn3cc(C4CCOC4)nn3)cs2)nc1 (stereo not given) ?
Pf Dd2 growth: -5.5%

How did O=[S+]1([O-])NCC2(CCN(CC3CC3)C2)Oc2ncccc21 (stereo not given) do in these assays?
Pf Dd2 growth: 4.1%

What do the screens show for `O=C(O)C[C@@H]1CCN(C(=O)Nc2ccc(OC(F)(F)F)cc2)C[C@@H]1CCN1C[C@@H]2C[C@H](C1)c1cccc(=O)n1C2`?
Pf Dd2 growth: inactive

How did CCOCCCNC(=O)c1cc2cn(C3CC3)cc2s1 do in these assays?
Pf Dd2 growth: -26.5%

Results for COc1ccc(C(=O)N2CCC(c3n[nH]c(=O)n3Cc3ccc(F)cc3)CC2)cc1OC ?
Pf Dd2 growth: -16.2%

Results for O=S(=O)(c1ccccc1C(F)(F)F)N1CCC2(CCCNC2)C1 (stereo not given) ?
Pf Dd2 growth: 7.94µM*

Results for CC(C)(Oc1ccc(Cl)cc1)C(=O)Nc1ccc(-c2nc3ncccc3o2)cc1 ?
Pf Dd2 growth: inactive

How did COc1cncc(Nc2cnc3ccc(-c4ccc(OC)nc4)nn23)c1 do in these assays?
Pf Dd2 growth: inactive

What do the screens show for `Cn1cc(-c2cc(=O)c3ccnc(-c4cccc5[nH]ccc45)c3o2)cn1`?
Pf Dd2 growth: inactive

What do the screens show for `Cc1cnc(-c2ccccc2)n1C1CCN(S(C)(=O)=O)CC1`?
Pf Dd2 growth: -5.7%

What do the screens show for `COc1ccc(CCC(=O)N2[C@H]3CC[C@@H]2c2cnc(-c4ccccc4)nc2C3)cc1`?
Pf Dd2 growth: -26.7%

How did CCOC(=O)c1c(Nc2cccc(C)c2)nnc(-c2ccccc2)c1-c1ccccc1 do in these assays?
Pf Dd2 growth: inactive

What do the screens show for `O=C1CCCN1CCCN1C(=O)[C@H]2CN(Cc3cccc(Cl)c3F)C[C@H]2C1=O`?
Pf Dd2 growth: -20.1%

How did COc1ccc(NC(=O)C(=O)NCCc2ccccc2)cc1OC do in these assays?
Pf Dd2 growth: 28.2%
